In PubChem BioAssay AID1362 (SRMLSC, 2008):
The whole screen tested about 190,000 compounds, of which about 4,000 (2.1%) were called active. Rule as the data show it: active = inhibition above about 58%; inactive = the rest, inconclusive results apart; tested in S. cerevisiae. The full list was thinned out, with actives kept by preference.

Assay: growth inhibition of WT strain, primary screen, mitochondrial fusion inhibitor project, WT and mutant strains, chemical genetic (AID 1362)
Conditions: mitochondrial fusion phenotypic screen, at 10 µM
[1] = WT strain, growth inhibition, stronger effect = higher value

Row | SMILES | inhibition [1] | inhibition (mutant strain inhibition) [%]
1 | O=C(NC(=S)Nc1cccc(-c2ccc(CO)o2)c1)c1cccs1 | 6.13% (inactive) | 12.3
2 | CC1CC2=C(CC1/C=N/NC(N)=S)C(C)(C)CCC2 (configuration not stated) | 67.3% (active) | 64.1
3 | CC(=O)n1cc([C@@H]2C=C(C(=O)N3CCN(Cc4ccc5c(c4)OCO5)CC3)O[C@H](OCc3ccc(CO)cc3)C2)c2ccccc21 | 1.15% (inactive) | 3.61
4 | COc1cc(NC(=S)NCc2ccc(S(N)(=O)=O)cc2)cc(OC)c1 | -1.93% (inactive) | 4.18
5 | CCCCCNC(=O)c1cccnc1SCC(=O)Nc1ccccc1OC | -6.44% (inactive) | -24
6 | COc1cc(/C=N/O)cc(Br)c1OCc1cccc(Cl)c1 | 91.4% (active) | 76.3
7 | Cc1ccc(Nc2c(F)c(F)c(F)c(F)c2C(=O)O)c(C)c1 | -0.48% (inactive) | -18
8 | COc1ccc(/C=N/NC(=O)CNC(=O)c2ccc(S(=O)(=O)N3CCCC3)cc2)c(OC)c1 | 7.02% (inactive) | 8.18
9 | COc1ccc(NC(=O)c2nc(-n3nc(C)cc3C)ccc2Cl)cc1Cl | 5.72% (inactive) | -16.9
10 | Clc1cccc(-c2nc(NCC3CCCO3)c3ccccc3n2)c1 (configuration not stated) | 74.2% (active) | 68.9
11 | O=C1OC(OC(=O)c2ccccc2Br)C(N2CCOCC2)=C1Cl (configuration not stated) | -3.78% (inactive) | 5.3
12 | Cc1nn(Cc2ccccc2)c(C)c1C(=O)NCCN1C(=O)S/C(=C\c2ccc(F)cc2)C1=O | 0.77% (inactive) | 0.61
13 | COC(=O)C1=C(C)N(c2ccc(C)cc2)/C(=C/c2ccc(O)cc2)C1=O | 5.84% (inactive) | 0.5
14 | COc1cccc2sc(N(CCCN(C)C)C(=O)C(c3ccccc3)c3ccccc3)nc12 | 96.8% (active) | 88.8
15 | COc1ccc(CN(C)C(=S)Nc2ccc(Cl)cc2Cl)cc1 | 22.4% (inactive) | 21.9
16 | CCN(CC)S(=O)(=O)c1ccc(Cl)c(NC(=O)c2ccncc2)c1 | -7.6% (inactive) | -15.4
17 | COc1cc(CNC2CCCCC2)c(Br)cc1OC1CCCC1 | 18.3% (inactive) | 20.6
18 | COc1cc(CNc2ncn[nH]2)ccc1OCc1ccccc1C | -10% (inactive) | 6.17
19 | Cc1ccc(OCC(=O)N/N=C\c2ccco2)c(C)c1 | 8.35% (inactive) | 16.3
20 | Cc1cc(C(=O)CCl)c(C)n1CC1COc2ccccc2O1 (configuration not stated) | 7.72% (inactive) | 25.4
21 | Cc1ccccc1NC(=O)NC1(C(=O)N2CCCC2)CCCCC1 | -9.64% (inactive) | 7.72
22 | O=C(NC1CC1)C1CCCN(C(=O)NC2CCCCC2)C1 (configuration not stated) | -6.93% (inactive) | -6.42
23 | Cc1cc(C)n2nc(SCC(N)=O)nc2n1 | 1.11% (inactive) | -5.58
24 | CCCSc1nc(NCc2ccco2)c2c3c(sc2n1)COC(C)(CC)C3 (configuration not stated) | 58.6% (active) | 41.2
25 | O=C(Nc1ccc2ccccc2c1)/C(=C/c1cccc(Br)c1)NC(=O)c1ccco1 | 17.2% (inactive) | 10.9
26 | CC1CCN(C(=S)c2cccc([N+](=O)[O-])c2)CC1 | 7.85% (inactive) | 23
